# Structures can show the parent of a compound that is named as a salt. ± gives the standard deviation of the averaged measurements.
# Columns and labels:
# Experiment in all cases: growth (OD600 after 10 h); higher = more growth (less inhibition)
# [1] = test system: E. coli TESEC Alr+ wild-type control; settings: compound 0.1 mM; raw OD600 reference: median of DMSO wells 0.241, cell-free background 0.041
# Description: (§1)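 TESEC Mtb Alr E. coli, or the Alr+ wild-type control, in 384-well plates with Prestwick library compounds at 0.1 mM and 1% DMSO, across arabinose induction levels of 1E3 to 1E7 nM. Growth is read as OD600 after 10 h at 37 °C in triplicate biological replicates.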
# [2] = test system: E. coli TESEC Mtb Alr; settings: compound 0.1 mM
# Description: as §1
# [3] = test system: E. coli TESEC Mtb Asd; settings: compound 0.1 mM
# Description: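 TESEC E. coli strains in which the native enzyme is deleted and replaced by arabinose-inducible Mtb Asd, DapB, CysH or TrpD, each grown in its selective medium. Strains were screened against the Prestwick library at 0.1 mM and 1% DMSO in 384-well format at low and high arabinose induction. Growth is read as OD600 after 10 h in triplicate.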
# [4] = test system: E. coli TESEC Alr+ wild-type control; settings: compound 0.1 mM; raw OD600 reference: median of DMSO wells 0.49, cell-free background 0.052
# Description: (§2)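 TESEC Mtb Alr E. coli (ΔaraC ΔtolC ΔentC Δalr ΔdadX, arabinose-inducible Mtb Alr) or the Alr+ wild-type control strain, grown in defined M9-fructose medium without D-alanine in 96-well plates with Prestwick library compounds at 0.1 mM and 1% DMSO. Low Alr induction is 0.1 µM arabinose and high induction is 10 mM arabinose.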
# [5] = test system: E. coli TESEC Mtb Alr; settings: compound 0.1 mM; remark: listed apart in the source
# Description: as §2
# [6] = arabinose 1000 nM, raw OD600 reference: median of DMSO wells 0.294, cell-free background 0.041
# [7] = arabinose 10000 nM, raw OD600 reference: median of DMSO wells 0.264, cell-free background 0.041
# [8] = arabinose 100000 nM, raw OD600 reference: median of DMSO wells 0.201, cell-free background 0.041
# [9] = arabinose 1000000 nM, raw OD600 reference: median of DMSO wells 0.193, cell-free background 0.041
# [10] = arabinose 10000000 nM, raw OD600 reference: median of DMSO wells 0.146, cell-free background 0.041
# [11] = arabinose induction (level): High, raw OD600 reference: median of DMSO wells 0.331, cell-free background 0.041
# [12] = arabinose induction (level): Low, raw OD600 reference: median of DMSO wells 0.417, cell-free background 0.041
# [13] = arabinose 100 nM, raw OD600 reference: median of DMSO wells 0.413, cell-free background 0.052
# [14] = arabinose 10000000 nM, raw OD600 reference: median of DMSO wells […], cell-free background 0.052
SMILES,growth [1],"growth [2, 6]","growth [2, 7]","growth [2, 8]","growth [2, 9]","growth [2, 10]","growth [3, 11]","growth [3, 12]",growth [4],"growth [5, 13]","growth [5, 14]"
O=C(O[C@@H]1C[C@@H]2C[C@H]3C[C@H](C1)N2CC3=O)c1c[nH]c2ccccc12 [Dolasetron mesilate],0.204 ± 0.0058,0.25 ± 0.0086,0.238 ± 0.0033,0.137 ± 0.0054,0.0823 ± 0.0017,0.114 ± 0.0051,0.226 ± 0.044,0.482 ± 0.053,0.473 ± 0.027,0.405 ± 0.016,0.23 ± 0.036
CC(=O)c1ccc2c(c1)N(CCCN(C)C)c1ccccc1S2 [Acetopromazine maleate salt],0.183 ± 0.0048,0.228 ± 0.0028,0.263 ± 0.016,0.208 ± 0.023,0.123 ± 0.0016,0.152 ± 0.0028,0.214 ± 0.025,0.301 ± 0.033,0.47 ± 0.012,0.399 ± 0.011,0.322 ± 0.015
CC(C)(C(=O)c1cccnc1)c1cccnc1 [Metyrapone],0.246 ± 0.0034,0.311 ± 0.017,0.273 ± 0.0073,0.198 ± 0.0061,0.2 ± 0.017,0.1411 ± 0.00086,0.317 ± 0.017,0.428 ± 0.0064,0.637 ± 0.095,0.409 ± 0.013,0.3383 ± 0.0029
CN1CCN(CCCN2c3ccccc3Sc3ccc(C(F)(F)F)cc32)CC1 [Trifluoperazine dihydrochloride],0.0402,0.03983 ± 0.00032,0.03903 ± 0.00012,0.04003 ± 5.8e-05,0.03933 ± 5.8e-05,0.0403 ± 0.0001,0.0513 ± 0.00026,0.054 ± 0.0007,0.04767 ± 0.00035,0.26 ± 0.19,0.0509 ± 0.00026
CN(CCOc1ccc(CC2SC(=O)NC2=O)cc1)c1ccccn1 (stereo not drawn) [Rosiglitazone Hydrochloride],0.142 ± 0.0027,0.177 ± 0.0057,0.168 ± 0.011,0.177 ± 0.0028,0.0847 ± 0.0029,0.112 ± 0.0041,0.184 ± 0.026,0.19 ± 0.023,0.327 ± 0.0092,0.266 ± 0.021,0.1 ± 0.016
Nc1nnc(-c2cccc(Cl)c2Cl)c(N)n1 [Lamotrigine],0.14 ± 0.0084,0.206 ± 0.028,0.203 ± 0.0052,0.216 ± 0.014,0.21 ± 0.0054,0.179 ± 0.0078,0.236 ± 0.025,0.168 ± 0.019,0.46 ± 0.021,0.413 ± 0.029,0.386 ± 0.029
CC1CNc2c(cccc2S(=O)(=O)N[C@@H](CCCNC(=N)N)C(=O)N2CC[C@@H](C)C[C@@H]2C(=O)O)C1 (stereo partly drawn) [Argatroban],0.211 ± 0.0062,0.288 ± 0.0078,0.257 ± 0.0085,0.222 ± 0.014,0.182 ± 0.012,0.144 ± 0.0053,0.348 ± 0.096,0.395 ± 0.048,0.429 ± 0.019,0.404 ± 0.011,0.369 ± 0.016
Nc1nc2n[nH]nc2c(=O)[nH]1 [Azaguanine-8],0.21 ± 0.0092,0.241 ± 0.0083,0.194 ± 0.0047,0.239 ± 0.0079,0.143 ± 0.0028,0.132 ± 0.009,0.397 ± 0.01,0.42 ± 0.044,0.3656 ± 0.0032,0.409 ± 0.026,0.245 ± 0.16
COC(=O)[C@@H]1[C@H]2C[C@H]3c4[nH]c5ccccc5c4CCN3C[C@@H]2CC[C@@H]1O [Yohimbine hydrochloride],0.217 ± 0.0081,0.28 ± 0.007,0.265 ± 0.0075,0.176 ± 0.011,0.142 ± 0.0078,0.142 ± 0.0022,0.163 ± 0.031,0.318 ± 0.074,0.525 ± 0.13,0.409 ± 0.011,0.343 ± 0.031
CC[N+](C)(C)c1cccc(O)c1 [Edrophonium chloride],0.258 ± 0.011,0.294 ± 0.012,0.266 ± 0.004,0.227 ± 0.03,0.192 ± 0.012,0.144 ± 0.0031,0.384 ± 0.013,0.403 ± 0.013,0.437 ± 0.029,0.401 ± 0.015,0.346 ± 0.029
Clc1ccc(Nc2nnc(Cc3ccncc3)c3ccccc23)cc1 [Vatalanib],0.104 ± 0.031,0.0967 ± 0.038,0.0476 ± 0.003,0.0763 ± 0.0031,0.0489 ± 0.0002,0.0787 ± 0.0014,0.112 ± 0.017,0.0893 ± 0.021,0.514 ± 0.0082,0.303 ± 0.17,0.0605 ± 0.0043
C[N+](C)(C)CCOC(N)=O [Carbachol],0.251 ± 0.0053,0.309 ± 0.014,0.284 ± 0.02,0.177 ± 0.0065,0.186 ± 0.006,0.164 ± 0.0027,0.475 ± 0.0086,0.438 ± 0.051,0.492 ± 0.011,0.409 ± 0.023,0.364 ± 0.014
CCOc1ccccc1OCC1CNCCO1 (stereo not drawn) [Viloxazine hydrochloride],0.236 ± 0.0043,0.294 ± 0.023,0.273 ± 0.0049,0.193 ± 0.011,0.196 ± 0.01,0.135 ± 0.0069,0.251 ± 0.022,0.386 ± 0.012,0.539 ± 0.074,0.406 ± 0.011,0.366 ± 0.0079
CCCCC(CC)CNC(=N)NC(=N)NCCCCCCNC(=N)NC(=N)NCC(CC)CCCC (stereo not drawn) [Alexidine dihydrochloride],0.0519 ± 0.0017,0.0821 ± 0.0028,0.0849 ± 0.0013,0.0842 ± 0.0022,0.0553 ± 0.0016,0.0814 ± 0.004,0.0536 ± 0.00095,0.0584 ± 0.0047,0.0485 ± 0.0022,0.0695 ± 0.012,0.0779 ± 0.013
COc1ccc2cc([C@H](C)C(=O)O)ccc2c1 [Naproxen],0.26 ± 0.0081,0.265 ± 0.029,0.249 ± 0.014,0.187 ± 0.012,0.168 ± 0.0019,0.132 ± 0.0043,0.247 ± 0.028,0.426 ± 0.063,0.5599 ± 0.0025,0.42 ± 0.0057,0.293 ± 0.019
COC(c1ccccc1)(c1ccccc1)[C@H](Oc1nc(C)cc(C)n1)C(=O)O [Ambrisentan],0.217 ± 0.0053,0.28 ± 0.0015,0.285 ± 0.0062,0.177 ± 0.024,0.224 ± 0.0037,0.13 ± 0.0029,0.284 ± 0.072,0.315 ± 0.053,0.535 ± 0.022,0.41 ± 0.008,0.354 ± 0.015
CCN(CC)C(=O)C1(c2ccccc2)CC1CN (stereo not drawn) [Milnacipran hydrochloride],0.233 ± 0.011,0.298 ± 0.0046,0.271 ± 0.0097,0.202 ± 0.006,0.182 ± 0.02,0.151 ± 0.0028,0.239 ± 0.024,0.385 ± 0.033,0.547 ± 0.052,0.424 ± 0.014,0.322 ± 0.0073
CN(C)CCC=C1c2ccccc2CCc2ccccc21 [Amitryptiline hydrochloride],0.1735 ± 0.0011,0.218 ± 0.0042,0.247 ± 0.0093,0.195 ± 0.012,0.08457 ± 0.00076,0.152 ± 0.0021,0.146 ± 0.0079,0.273 ± 0.011,0.476 ± 0.0078,0.403 ± 0.015,0.182 ± 0.031

# Source: the supplement of paper PMC9262897, “Low-cost anti-mycobacterial drug discovery using engineered E. coli” (Nature Communications, 2022)
